Laboratory results as given in the supplement of paper PMC6555819.

Assays:
Assay in all cases: PBM binding z-score (relative to random genomic background probes); higher = stronger binding; sequences stand for … in GC…GCGATTGACAGCGTAGAATGAAGG
[1] = test system: FXR:RXRa (NR concentration 270 nM, RXRa partner concentration 90 nM)
In short: (§1)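 Random background probes are the reference for binding z-scores. These scores derive from regression-normalized fluorescence on custom Agilent 4×180K protein-binding microarrays incubated 1 h with ligand-free nuclear receptor dimers. Binding was detected with antibodies against each partner (one per run).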

[2] = test system: LXRa:RXRa (NR concentration 270 nM, RXRa partner concentration 90 nM)
In short: as §1

[3] = test system: LXRa homodimer (NR concentration 270 nM)
In short: as §1

[4] = test system: LXRb:RXRa (NR concentration 270 nM, RXRa partner concentration 90 nM)
In short: as §1

[5] = test system: LXRb homodimer (NR concentration 270 nM)
In short: as §1

[6] = test system: PPARa:RXRa (NR concentration 270 nM, RXRa partner concentration 90 nM)
In short: as §1

[7] = test system: PPARg:RXRa (NR concentration 180 nM, RXRa partner concentration 90 nM)
In short: as §1

[8] = test system: PPARg:RXRa 270nM:90nM, anti-RXR (NR concentration 270 nM, RXRa partner concentration 90 nM)
In short: as §1

[9] = test system: PPARg:RXRa 30nM:10nM, anti-RXR (NR concentration 30 nM, RXRa partner concentration 10 nM)
In short: as §1

[10] = test system: PPARg:RXRa 90nM:30nM, anti-RXR (NR concentration 90 nM, RXRa partner concentration 30 nM)
In short: as §1

[11] = test system: PPARg:RXRa DBDmut IVT, anti-RXR (DBD mutation: RXRa K156A/R161A, NR concentration 270 nM, RXRa partner concentration 90 nM)
In short: as §1

[12] = test system: PPARg:RXRa IVT, anti-PPARg (NR concentration 270 nM, RXRa partner concentration 90 nM)
In short: as §1

[13] = test system: PPARg DBDmut:RXRa IVT, anti-PPARg (DBD mutation: PPARg1 K132A/R137A, NR concentration 270 nM, RXRa partner concentration 90 nM)
In short: as §1

[14] = test system: PPARg DBDmut IVT, anti-PPARg (DBD mutation: PPARg1 K132A/R137A, NR concentration 270 nM)
In short: as §1

[15] = test system: PPARg homodimer (NR concentration 180 nM)
In short: as §1

[16] = test system: PXR:RXRa (NR concentration 270 nM, RXRa partner concentration 90 nM)
In short: as §1

[17] = test system: PXR homodimer (NR concentration 270 nM)
In short: as §1

[18] = test system: RARa:RXR (NR concentration 270 nM, RXRa partner concentration 90 nM)
In short: as §1

[19] = test system: RARa homodimer (NR concentration 270 nM)
In short: as §1

[20] = test system: RARb:RXRa (NR concentration 270 nM, RXRa partner concentration 90 nM)
In short: as §1

Row | Sequence | PBM binding z-score [1] | PBM binding z-score [2] | PBM binding z-score [3] | PBM binding z-score [4] | PBM binding z-score [5] | PBM binding z-score [6] | PBM binding z-score [7] | PBM binding z-score [8] | PBM binding z-score [9] | PBM binding z-score [10] | PBM binding z-score [11] | PBM binding z-score [12] | PBM binding z-score [13] | PBM binding z-score [14] | PBM binding z-score [15] | PBM binding z-score [16] | PBM binding z-score [17] | PBM binding z-score [18] | PBM binding z-score [19] | PBM binding z-score [20]
1 | ATCTCTAGGTAAAAGTTCAGTGACTCCCGAGGAT | 1.09 | 2.16 | 1.64 | 1.38 | 0.749 | 4.12 | 8.08 | 8.15 | 8.38 | 8.98 | 2.54 | 3.69 | 1.46 | 1.46 | 1.59 | 2.36 | 1.59 | 1.97 | 0.841 | 2.39
2 | ACTAGTTGGTCAGCTAAGGTCACACACAATTCGG | 3.65 | 3.51 | 2.56 | 3.35 | 0.836 | 3.93 | 1.94 | 2.76 | 0.836 | 1.64 | 1.38 | 2.77 | 0.873 | 0.678 | 3.37 | 5.12 | 1.46 | 4.92 | 2.09 | 4
3 | GGAACGAGGGCATTCGAGTTGATAGTATGGCGAT | 1.62 | 1.71 | -0.324 | 0.436 | -0.544 | 1.62 | 1.13 | 1.22 | 0.197 | 0.753 | 3 | 2.29 | -0.142 | -0.408 | -0.115 | 4.11 | 1.45 | 0.744 | 0.0734 | 1.98
